Screening data from PubChem BioAssay.
UGM FP inh: M. tuberculosis UGM enzyme inhibitors, primary screen, biochemical, fluorescence polarization, single point; 0.06% of 320,000 active; purified UGM, fluorescence polarization probe displacement; UDP-galactopyranose mutase (Mycobacterium tuberculosis (strain ATCC 25618 / H37Rv)), …; AID 504406, 2011; inhibition, % at 10 µM; in the data active = inhibition above about 10%, passing the limit was not always enough
Target sequence (P9WIQ1 whole entry, looked up): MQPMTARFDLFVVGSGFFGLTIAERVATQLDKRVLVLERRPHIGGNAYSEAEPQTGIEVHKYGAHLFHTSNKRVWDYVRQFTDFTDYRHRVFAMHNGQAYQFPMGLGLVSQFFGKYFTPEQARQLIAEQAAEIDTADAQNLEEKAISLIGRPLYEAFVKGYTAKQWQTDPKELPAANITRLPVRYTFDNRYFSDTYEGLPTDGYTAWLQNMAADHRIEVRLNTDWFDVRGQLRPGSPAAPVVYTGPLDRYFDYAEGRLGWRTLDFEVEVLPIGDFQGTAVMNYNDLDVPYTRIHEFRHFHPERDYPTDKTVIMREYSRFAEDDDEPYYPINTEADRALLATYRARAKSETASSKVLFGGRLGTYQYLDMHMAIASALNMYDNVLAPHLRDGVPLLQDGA
Mtb betalactam: beta-lactam sensitization of Mtb H37Rv, H37Rv | M. tuberculosis H37Rv growth with meropenem, percent inhibition | AID 434955, 2010 | 0.27% of 330,000 active | inhibition, % at 25 µM;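 note: growth measured after seven days incubation then overnight dye step; 0% = bacteria only wells and 100% = bacteria with antibiotic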
GDH-TPI counter-1: GDH-TPI coupling enzyme inhibitors, primary screen, artefact control for M. tuberculosis FBA inhibitor project, biochemical, absorbance, full deck; GDH-TPI coupled enzyme counterscreen, NADH absorbance; inhibition, % at 4.8 µM; 1.2% of 360,000 active; in the data active = inhibition above about 30%;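 note: 0% = DMSO wells and 100% = wells lacking the enzyme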
Mtb FBA inh: Mtb FBA enzyme inhibitors, primary screen, biochemical, fluorescence, strain H37Rv; Fructose-bisphosphate aldolase (Mycobacterium tuberculosis (strain ATCC 25618 / H37Rv)), …; purified M. tuberculosis FBA, fluorescence read-out; inhibition, % at 1 µM; 2.3% of 360,000 active; AID 588726, 2011; in the data active = inhibition above about 27%;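 note: 0% = vehicle and 100% = reference inhibitor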
Target sequence (P9WQA3 whole entry, looked up): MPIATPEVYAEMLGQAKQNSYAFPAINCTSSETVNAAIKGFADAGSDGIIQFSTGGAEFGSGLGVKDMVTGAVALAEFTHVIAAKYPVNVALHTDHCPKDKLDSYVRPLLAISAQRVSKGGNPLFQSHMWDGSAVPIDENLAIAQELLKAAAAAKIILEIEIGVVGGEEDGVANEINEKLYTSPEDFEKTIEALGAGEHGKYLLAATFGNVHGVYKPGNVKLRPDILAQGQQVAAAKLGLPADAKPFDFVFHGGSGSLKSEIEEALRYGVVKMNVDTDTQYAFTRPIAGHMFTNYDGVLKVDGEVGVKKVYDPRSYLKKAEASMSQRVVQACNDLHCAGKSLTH
Rv3671c inh: Rv3671c serine protease inhibitors, primary screen, biochemical, fluorescence polarization, M. tuberculosis H37Rv | P9WHR9 | 0.048% of 320,000 active | inhibition, % at 5.96 µM; in the data active = inhibition above about 38%;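 note: extracellular domain of Rv3671c used as enzyme; 0% = enzyme with DMSO and 100% = no enzyme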
RecA splice inh: Mtb RecA intein splicing inhibitors, primary screen, biochemical, fluorescence, HTS. cell-free RecA intein splicing. 0.75% of 290,000 active. AID 2221, 2009. inhibition, % (no concentration beside the values); in the data active = inhibition above about 30%;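 note: 0% = vehicle wells and 100% = reference inhibitor control wells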
Mtb FBA confirm: M. tuberculosis aldolase blockers, biochemical, fluorescence, strain H37Rv, confirmation | shares compounds with Mtb FBA inh | purified M. tuberculosis FBA, fluorescence read-out | inhibition, % at 1 µM | 78% of 5,600 active | AID 651616, 2012; in the data active = inhibition above about 27%;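 note: 0% = vehicle wells and 100% = reference inhibitor wells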
GDH-TPI counter-2: GDH-TPI coupling enzyme inhibitors, artefact control for M. tuberculosis FBA inhibitor project, biochemical, fluorescence, high throughput; 81% of 5,600 active; inhibition, % at 1 µM; shares compounds with Mtb FBA inh; GDH-TPI coupled enzyme counterscreen; in the data active = inhibition above about 10%
GDH-TPI DR: GDH-TPI coupling enzyme inhibitors, dose response, artefact control for M. tuberculosis FBA inhibitor project, biochemical, fluorescence, IC50; shares compounds with Mtb FBA inh; GDH-TPI coupled enzyme assay, artifact counterscreen; IC50, µM; 79% of 170 active
Numbers without * were called inactive; i = inactive; . = not tested or not shown; + = active, no number. Only some compounds are listed: those with a hit (about 4% of all), similar ones and a draw of the others. Unless noted, the rule behind the calls is not given here.

SMILES | UGM FP inh | Mtb betalactam | GDH-TPI counter-1 | Mtb FBA inh | Rv3671c inh | RecA splice inh | Mtb FBA confirm | GDH-TPI counter-2 | others
Cc1ccc2cc(-c3noc(C4CCCO4)n3)c(=O)[nH]c2c1 (configuration not stated) | 1.1 | -3.1 | 16.0 | 37.0* | 5.6 | 2.4 | 42.0* | 45.5*
Cc1ccc(C)c2sc(NC(=O)c3nc4ccccc4s3)nc12 | -1.0 | 1.4 | 8.7 | -2.4 | 2.0 | -2.3 | . | .
C=CCNC(=O)CSc1nc2sc3c(c2c(=O)n1CCC)CCC3 | -0.8 | 1.9 | 3.0 | -0.2 | 9.0 | 0.7 | . | .
O=c1c2ccccc2[nH]c2ccc(O)cc12 | 2.6 | 1.8 | -6.1 | 28.5* | 5.3 | i | + | +
Cc1cc(C(=O)COC(=O)c2ccccc2NCCO)c(C)n1CC1CCCO1 (configuration not stated) | -0.6 | 12.9 | 15.9 | 28.8* | -8.5 | 1.5 | + | +
c1ccc(-c2nc(-c3cccs3)[nH]c2-c2ccccc2)cc1 | 0.1 | -4.3 | 17.9 | 63.1* | 3.7 | . | + | 177.8*
CCN(CC)CCNC(=O)c1cc(-c2ccco2)nc2ccccc12 | -1.8 | -0.9 | 5.1 | 82.3* | -0.2 | -6.7 | 151.9* | 129.5*
O=c1[nH]c2cc3c(cc2cc1CN(Cc1nnnn1CC1CCCO1)C1CCCC1)OCO3 (configuration not stated) | 1.3 | -5.9 | 11.5 | 75.6* | -8.7 | -11.9 | 33.3* | 28.9*
Cc1cc(SCC2=NNC(=O)C2)c(Cl)cc1Cl | -3.0 | -4.0 | 6.2 | -0.8 | -25.7 | . | . | .
CS(=O)(=O)c1cnc2c(-c3ccsc3)cnn2c1N | 0.8 | -2.2 | 25.6 | -1.0 | 15.6 | -1.1 | . | .
Oc1ccc(CN2CCCCC2)nc1-c1ccccc1 | 0.3 | 3.3 | 3.4 | 86.5* | -2.2 | -0.6 | 16.0 | -0.5 | GDH-TPI DR=5.29*
COC(=O)c1c(C(=O)OC)n(CCCN)c2ccc(C)cc12 | -1.0 | -1.2 | 1.2 | 98.4* | -2.1 | 8.8 | 99.7* | 63.1*
COC(=O)C1=C(C)NC(=O)C1(Nc1nccs1)C(F)(F)F (configuration not stated) | 0.1 | -0.5 | 6.8 | -0.5 | -0.7 | -0.9 | . | .
CCOc1ccc(-c2nc(C#N)c(NC3CC3)o2)cc1 | 0.4 | -6.4 | 8.1 | 96.1* | -7.6 | 2.1 | -3.0 | -7.3
O=c1nc(-c2ccccc2)n(-c2ccccc2)[nH]1 | 0.9 | 8.7 | -3.8 | 38.8* | -0.7 | 0.8 | 156.5* | 128.8*
Cc1ccccc1N(CC(=O)NC1CCCC1)C(=O)C1(C)CC(=O)N=C2C=CC=CN21 (configuration not stated) | -1.9 | -7.7 | 12.4 | 73.9* | -2.9 | 1.9 | 104.2* | 94.1*
O=C(C#Cc1ccccc1)c1ccccc1 | . | . | -1.8 | 1.1 | . | . | . | .
COCC1OC(OC(C)C(O)c2cnc3nc(N)[nH]c(=O)c3n2)C(O)C(OC)C1O (configuration not stated) | . | . | -4.2 | 103.4* | . | . | 92.4* | 66.0*
CC(=O)Nc1ccc(C2=NN(c3ccccc3)C(c3ccccc3)C2)cc1 (configuration not stated) | 2.7 | 5.6 | 6.4 | 105.2* | 12.4 | -5.5 | 41.6* | 33.3*
COc1cc(C(=O)N2CCN(C(=O)C3CCCO3)CC2)cc(OC)c1OC (configuration not stated) | . | 1.2 | -0.3 | 1.2 | -5.8 | . | . | .
N/C(=N/OC(=O)c1cccc([N+](=O)[O-])c1)c1cccc([N+](=O)[O-])c1 | -1.4 | 59.9 | 4.3 | -0.3 | -0.8 | -7.4 | . | .
O=C(COC(=O)/C=C/c1ccc(Cl)cc1)NC1CC1 | 3.3 | 2.6 | 8.9 | -0.6 | -1.9 | . | . | .
CCCS(=O)(=O)N1CCC(C(=O)NCC2CCCO2)CC1 (configuration not stated) | 1.4 | -9.3 | -5.7 | -1.5 | -0.1 | . | . | .
Cn1c(=O)c(-c2ccccc2)nc2ccccc21 | -0.5 | -13.3 | 9.6 | 44.4* | -3.1 | 0.0 | 58.8* | 38.9*
CCN(CC)c1ccc2c(C)cc(=O)oc2c1 | -1.0 | 3.1 | 13.9 | 107.9* | -1.1 | . | 124.9* | 88.0*
SMILES | UGM FP inh | Mtb betalactam | GDH-TPI counter-1 | Mtb FBA inh | Rv3671c inh | RecA splice inh | Mtb FBA confirm | GDH-TPI counter-2 | others
CCOC(=O)c1c(-c2ccccc2Cl)cn2ccccc12 | -0.7 | -2.3 | 12.4 | 61.2* | 2.3 | 17.1 | 73.7* | 68.0*
COc1cc(Cl)cc(/C=N\NC(=O)c2ccc3c(c2)OCO3)c1O | . | . | 29.2 | 27.2* | . | . | 135.2* | 113.9*
Cc1cc2ccccc2c(=O)[nH]1 | -0.2 | -4.9 | 1.2 | 2.3 | 10.7 | -1.7 | . | .
N#CCC(=O)N/N=C/c1ccc(N2N=C(c3ccccc3)CC2c2ccccc2)cc1 (configuration not stated) | 4.2 | 1.7 | 3.7 | 84.7* | -10.9 | -52.5 | 11.8 | 4.6 | GDH-TPI DR=0.285*
CCCCc1cc(=O)oc2cc(C)cc(OCC(=O)N3C[C@H]4C[C@@H](C3)c3cccc(=O)n3C4)c12 | 4.4 | -6.6 | 12.8 | 42.3* | -0.3 | . | 51.2* | 37.7*
Oc1ccccc1-c1cnc2cccnn12 | . | . | 15.5 | -1.4 | . | . | . | .
Cc1cccc(NC(=O)c2cc([N+](=O)[O-])ccc2Cl)c1O | 1.6 | -3.6 | -2.5 | -4.3 | 1.1 | 3.5 | . | .
CC12C=CC3(CN(Cc4ccccc4)C(=O)C3C1C(=O)NC1CC1)O2 (configuration not stated) | 0.3 | -4.7 | 1.2 | -3.2 | -1.0 | -0.7 | . | .
CNc1c(NS(=O)(=O)c2cc(OC)ccc2OC)c(=O)oc2ccccc12 | -0.8 | -0.7 | 17.7 | 1.3 | -3.7 | . | . | .
O=S(=O)(Nc1cccc(-c2cn3cccnc3n2)c1)c1ccccc1 | 0.2 | -5.6 | 14.8 | 75.1* | -3.4 | -9.9 | 66.3* | 46.9*
COc1cc(C)c(S(=O)(=O)N2CCOCC2)cc1C | 0.4 | -11.3 | 2.5 | 2.6 | -2.7 | -1.2 | . | .
CC(=O)C1=C(O)C(=Cc2ccccc2)OC1=O | . | . | 25.7 | 10.6 | . | . | . | .
N#Cc1nc(-c2ccco2)oc1NCc1ccc(F)cc1 | 0.9 | -8.0 | 3.1 | 39.7* | 2.7 | 1.3 | 102.7* | 84.0*
